Laboratory results: PubChem BioAssay (NCI)
The panel holds about 83,000 compounds, 20% with a hit somewhere; the sample as a whole holds those more often.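 Testing used 96-well plates and a 48-hour single-concentration exposure. Example: -40 means 40% of the starting cells died.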 Calls of active or inactive are those of the source.

system: TK-10 renal; assay: NCI-60 one-dose screen, 48 h (100 = growth as untreated, 0 = no growth, -100 = all killed); conditions: 10 µM unless noted
Experimental: Growth inhibition of the TK-10 human tumor cell line is measured as a screen for anti-cancer activity. Cells are grown in 96 well plates and exposed to the test compound for 48 hours. Compounds are tested at a single concentration, which is 10^-5 M for most compounds. The reported endpoint is percent growth (GI% or GIPRCNT), where numbers from 0 - 100% represent growth inhibition, and numbers from -100% - 0 represent cell death. For example, a value of 40 represents 60% growth inhibition. A value of 0 means no net growth occurred over the course of the experiment. A value of -40 indicates 40% of cells at the beginning of the experiment died by the end of the experiment. A value of -100 means all cells are dead at the end of the experiment.
NCI-60 Human Tumor Cell Lines Screen was performed using the standard one-dose NCI protocol, which is described in more detail at https://dtp.cancer.gov/discovery_development/nci-60/default.htm.
Compounds with GIPRCNT values below 10 were considered active. Activity score was based on GIPRCNT using the following formula: […]
Score is 0 for GIPRCNT values of 100 or above, 50 for GIPRCNT values of 0, and 100 for GIPRCNT values of -100.

Row | Compound | growth
1 | CCN(CC)CCOC(=O)C(OC(C)C)(c1ccccc1)c1ccccc1 | 89% (inactive)
2 | C[C@]12CC[C@H]3[C@@H](C[C@@H]4SC(Nc5ccccc5)=N[C@@]45CC(O)CC[C@]35C)[C@@H]1CCC2O (stereo not given in full) | 65% (inactive)
3 | COC(=O)[C@@]1(C)CC[C@]2(C)CC[C@]3(C)C4=CC=C5C(=CC(=O)C(O)=C5C)[C@]4(C)CC[C@@]3(C)[C@@H]2C1 | -95.7% (active)
4 | O=C(CC1(O)C(=O)Nc2ccccc21)c1ccc(C(=O)NCC2CCC3(CC2)OOC2(CCCCC2)OO3)cc1 (stereo not given) | 104% (inactive)
5 | COc1ccc(/C=C\c2cc(OC)c(OC)c(OC)c2)cc1OCC(=O)Nc1nc2ccc(OC(F)(F)F)cc2s1 | 47% (inactive)
6 | COC(=O)[C@@H](C)C[C@H](Cc1ccccc1)NC(=O)c1nc([C@@H](C[C@H](C(C)C)N(C)C(=O)[C@@H](NC(=O)[C@H]2CC(=O)CCN2C)C(C)C)OC(C)=O)sc1C(C)C | 46.5% (inactive)
7 | COC(=O)[C@@H](C)C[C@H](Cc1ccc2ccccc2c1)NC(=O)c1csc([C@@H](C[C@H](C(C)C)N(C)C(=O)[C@@H](NC(=O)[C@H]2CCCCN2C)C(C)C)OC(C)=O)n1 | 28% (inactive)
8 | Clc1cccc(NCOOC2(OOCNc3cccc(Cl)c3)CCCCC2)c1 | 86.3% (inactive)
9 | ClCCN(CCCl)c1ccc(OCc2ccccc2)cc1 | 96.3% (inactive)
10 | COc1cccc2c1c(C(=O)C(=O)Nc1cc(C)no1)cn2Cc1ccc(F)cc1 | 82.6% (inactive)
11 | Nc1ccc2c(c1)oc1ccccc12 | 135% (inactive)
12 | CC(=O)OCC1O[C@@H]([S-])C(OC(C)=O)[C@H](OC(C)=O)[C@@H]1OC(C)=O.[Au+].c1ccc(CN2[CH-]N(Cc3ccccc3)C(c3ccccc3)=C2c2ccccc2)cc1 | 29.6% (inactive)
13 | O=C1NC(=O)C(=Cc2cn(C(=O)c3ccccc3)c3ccccc23)C(=O)N1 | 138% (inactive)
14 | CC1=C(CN)C2=C(C)C3(CC3)[C@@](C)(O)C(=O)C2=C1 | 102% (inactive)
15 | CC(CO)NC1CCCCC1 (stereo not given) | 94.9% (inactive)
16 | COc1ccc(S(=O)(=O)Nc2c(/C=C\c3cc(OC)c(OC)c(OC)c3)ccc(OC)c2O)cc1OC | 70.9% (inactive)
17 | c1cnc2[nH]cc(-c3csc(-c4cn(CCCCN5CCCCC5)c5ccccc45)n3)c2c1 | 124% (inactive)
18 | O=C([O][Hg][c]1ccccc1)c1ccccc1 | -86.5% (active)
19 | Cc1cc(C)c(CBr)c(C)c1 | 98.1% (inactive)
20 | COc1ccc(C/C(C)=C(\c2ccc(OCCN3CCOCC3)cc2)c2ccc(OC(=O)Cc3ccccc3)cc2)cc1 | -46.1% (active)

Row | Compound | growth
21 | COc1cccc2c1c(C(=O)C(=O)Nc1ccn[nH]1)cn2Cc1ccc(F)cc1 | 51.7% (inactive)
22 | C/C(=C\c1ccn(-c2ccc(N)c(F)c2)n1)[C@@H]1C[C@@H]2O[C@]2(C)CCC[C@H](C)[C@H](O)[C@@H](C)C(=O)C(C)(C)[C@@H](O)CC(=O)O1 | 44.6% (inactive)
23 | Cc1cc(N(CCCl)CCCl)ccc1/C=N\NC(=O)c1ccncc1 | 93.1% (inactive)
24 | COC(=O)[C@@H](C)C[C@H](Cc1ccccc1)NC(=O)c1nc([C@@H](C[C@H](C(C)C)N(C)C(=O)[C@@H](NC(=O)[C@H]2C[C@H](O)CCN2C)C(C)C)OC(C)=O)sc1C(C)C | 27.5% (inactive)
25 | NC(=Nc1ccccc1)N[N+](=O)[O-] | 103% (inactive)
26 | COC(=O)N[C@H]1CCc2c(Br)c(OC)c(OC)c(OC)c2-c2ccc(SC)c(=O)cc21 | 41.6% (inactive)
27 | Nc1ccc2c(c1)Cc1cc(Br)ccc1-2 | 123% (inactive)
28 | CC(=O)Nc1ccc(NC(=O)c2ccc([As](O)O)cc2)cc1 | 136% (inactive)
29 | CC(C)=CCc1c(O)c(C(=O)CC(C)C)c(O)c2c(-c3ccccc3)cc(=O)oc12 | 56.8% (inactive)
30 | O=C(CC1(O)C(=O)N(Cc2ccccc2)c2ccccc21)c1ccc(C(=O)NCC2CCC3(CC2)OOC2(CCCCC2)OO3)cc1 (stereo not given) | -93.2% (active)
31 | COc1ccc(N(CC(=O)NCCC[Te]c2ccccc2)C(=O)CCSC2=C(C)C(=O)c3ccccc3C2=O)cc1 | 8.99% (active)
32 | COc1cccc(/C=C/[N+](=O)[O-])c1 | 90.9% (inactive)
33 | N/C(=N/N=C/c1ccncc1)N[N+](=O)[O-] | 94.1% (inactive)
34 | CC[C@H](C)[C@@H]([C@@H](CC(=O)N1CCC[C@H]1[C@H](OC)[C@@H](C)C(=O)N[C@H](C)[C@@H](O)c1ccccc1)OC)N(C)C(=O)[C@@H](NC(=O)[C@@H](NC)C(C)C)C(C)C | 47.2% (inactive)
35 | CN(C)C(=O)Oc1ccccc1 | 107% (inactive)
36 | CCCC(C)C1(CC)C(=O)NC(=O)N(C)C1=O (stereo not given) | 92.6% (inactive)
37 | OCCNC(Cc1ccccc1)c1ccc2c(c1)OCO2 (stereo not given) | 73.2% (inactive)
38 | CNC(=O)Oc1ccc2c(c1)OCO2 | 101% (inactive)
39 | COc1ccc(C(=O)c2sc3nc4c(cc3c2N)N2CCC4CC2)cc1OC | 91.7% (inactive)
40 | Nc1nc([Se])c2ncn(C3OC(CO)C(O)C3O)c2n1 (stereo not given) | 59.6% (inactive)
